# From PubChem BioAssay
# Calls of active or inactive are those of the source.
# What was measured:
# [1] = test system: Plasmodium falciparum Sir2 (PF13_0152, Sir2A); assay: pfSir2 binders on small-molecule microarrays, primary screen, biochemical, small-molecule microarray, 635 nm fluorescence (AID 1098); conditions: small-molecule microarray binding, fluorescence 635 nm; higher = more signal;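 also: score merges spot fluorescence intensity with its signal-to-noise ratio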
# [2] = small-molecule microarray binders of probe aDKK1, primary screen, biochemical, biotinylated probe, 635/667 nm fluorescence (AID 1099); conditions: higher = more signal;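 also: score merges 667nm spot fluorescence with signal to noise across triplicate slides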
# [3] = small-molecule microarray binders of probe aCHRDL2, primary screen, biochemical, biotinylated probe, 635/667 nm fluorescence (AID 1100); conditions: higher = more signal
# [4] = splicing luciferase reporter signal modulators, primary screen, spliceosome inhibition project, cell-based, HEK293, splice +/- reporter (AID 1101); conditions: luminescence, 24 h, higher = more signal, called active from +8 up or from −8 down;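 also: HEK293 cells carrying a splicing-competent luciferase reporter gene; test concentration not given here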
# [5] = molecular target: Fibroblast growth factor 10 (Homo sapiens) (UniProt O15520); assay: FGF10 binders on small-molecule microarrays, primary screen, biochemical, small-molecule microarray, 635 nm fluorescence (AID 1102); conditions: FGF10 binding, fluorescence 635 nm, higher = more signal
# [6] = test system: glycogen synthase kinase-3 (GSK3A per assay name; protocol says GSK3B); assay: GSK3 binders on small-molecule microarrays, primary screen, biochemical, small-molecule microarray, 635 nm fluorescence, GSK3A (AID 1103); conditions: small-molecule microarray binding, fluorescence 635 nm; higher = more signal; also: the record names both GSK3A and GSK3B
# [7] = molecular target: Epidermal growth factor receptor (Homo sapiens) (UniProt P00533); assay: EGFR binders on small-molecule microarrays, primary screen, biochemical, small-molecule microarray, 635 nm fluorescence (AID 1104); conditions: EGFR binding, higher = more signal;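 also: score merges 667 nm emission intensity with spot signal to noise over triplicate slides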
# [8] = molecular target: Follistatin-related protein 3 (Homo sapiens) (UniProt O95633); assay: FSTL3 binders on small-molecule microarrays, primary screen, biochemical, small-molecule microarray, 635 nm fluorescence (AID 1105); conditions: FSTL3 binding, higher = more signal;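 also: score merges emission near 667 nm and signal to noise per printed spot across three slides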
# [9] = molecular target: Dickkopf-related protein 1 (Homo sapiens) (UniProt O94907); assay: DKK1 binders on small-molecule microarrays, primary screen, biochemical, small-molecule microarray, 635 nm fluorescence scan (AID 1106); conditions: DKK1 binding, higher = more signal;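 also: score merges emission near 667 nm with signal to noise over three replicate slides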
# [10] = test system: Inhibin beta A chain (activin A); assay: INHBA (activin A) binders on microarrays, primary screen, biochemical, small-molecule microarray, 635 nm fluorescence scan (AID 1107); conditions: small-molecule microarray binding, higher = more signal;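 also: mouse activin A protein probed at 4.33 µg/mL on printed slides; score merges bound-protein fluorescence near 667 nm with spot signal-to-noise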
# [11] = test system: Human papillomavirus type 1a protein E7 (residues 44-93); assay: HPV1a E7 fragment binders on microarrays, primary screen, biochemical, small-molecule microarray, residues 44-93, 635 nm fluorescence (AID 1108); conditions: small-molecule microarray binding, fluorescence 635 nm; higher = more signal;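 also: E7 fragment applied at 1 µg/mL in TBST for 1 h at 4 C; score combines spot fluorescence with its signal to noise ratio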
# [12] = modulators of HCV replicon luciferase signal, primary screen, HCV replication inhibitor project, Huh7 cells, luciferase reporter (AID 1109); conditions: 48 h, higher = more signal;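 also: huh7 hepatoma cells harbouring a luciferase neomycin HCV replicon reporter; luciferase luminescence as measure of HCV replicon replication; test concentration not given here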
# [13] = molecular target: Left-right determination factor 2 (Homo sapiens) (UniProt O00292); assay: LEFTY2 binders on small-molecule microarrays, primary screen, biochemical, small-molecule microarray, 635 nm fluorescence scan (AID 1110); conditions: LEFTY2 binding, higher = more signal
# [14] = molecular target: Calmodulin-1 (Homo sapiens) (UniProt P0DP23); assay: CALM1 binders on microarrays, EGTA buffer, profiling panel, biochemical, small-molecule microarray, Cy5-labelled CALM1 (AID 1111); conditions: Cy5-CALM1 binding fluorescence, higher = more signal;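 also: labelled calmodulin applied in Tris saline Tween buffer holding calcium plus EGTA and DTT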
# [15] = molecular target: Calmodulin-1 (Homo sapiens) (UniProt P0DP23); assay: calcium-bound CALM1 binders on microarrays, profiling panel, artefact control for SMM control-protein annotation, biochemical, small-molecule microarray, Cy5-labelled CALM1, plus calcium (AID 1112); conditions: Cy5-CALM1 binding fluorescence, higher = more signal;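 also: score merges spot fluorescence with signal to noise from triplicate slides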
# [16] = small-molecule microarray binders of probe aWnt5a, primary screen, biochemical, biotinylated probe, 635/667 nm fluorescence (AID 1113); conditions: higher = more signal;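 also: score merges 667 nm fluorescence intensity with signal-to-noise per printed feature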
# [17] = small-molecule microarray binders of probe aShh, primary screen, biochemical, biotinylated probe, 635/667 nm fluorescence (AID 1114); conditions: higher = more signal;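 also: probe is biotin-labelled aShh protein from a stem cell growth factor screen; measures binding of labelled protein to compounds printed on the slide; score merges feature fluorescence at 667 nm with signal-to-noise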
# [18] = small-molecule microarray binders of probe aNog, primary screen, biochemical, biotinylated probe, 635/667 nm fluorescence (AID 1115); conditions: higher = more signal;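 also: probe is biotinylated aNog protein used at 0.15 µg/mL for 1 h at 4 C; z-score combines 667 nm fluorescence of each spot with its signal to noise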
# [19] = molecular target: Torsin-1A-interacting protein 1 (Homo sapiens) (UniProt Q5JTV8); assay: LAP1 binders from COS7 cell lysate, primary screen, small-molecule microarray, 635/667 nm fluorescence (AID 1116); conditions: COS7-hLAP1 lysate binding, 635 nm fluorescence, higher = more signal
# [20] = molecular target: Alpha-bungarotoxin (Bungarus multicinctus) (UniProt P60615); assay: alpha-bungarotoxin binders on microarray, profiling panel, artefact control for SMM control protein annotation, biochemical, small-molecule microarray, Alexa647 label, 635/667 nm fluorescence (AID 1117); conditions: alpha-BTX-A647 binding fluorescence, higher = more signal
# Chain of Alpha-bungarotoxin (Bungarus multicinctus) (P60615 whole entry, looked up): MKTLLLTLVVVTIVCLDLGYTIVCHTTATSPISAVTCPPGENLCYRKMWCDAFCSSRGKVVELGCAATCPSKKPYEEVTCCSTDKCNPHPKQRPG
# Chain of Epidermal growth factor receptor (Homo sapiens) (P00533 whole entry, looked up): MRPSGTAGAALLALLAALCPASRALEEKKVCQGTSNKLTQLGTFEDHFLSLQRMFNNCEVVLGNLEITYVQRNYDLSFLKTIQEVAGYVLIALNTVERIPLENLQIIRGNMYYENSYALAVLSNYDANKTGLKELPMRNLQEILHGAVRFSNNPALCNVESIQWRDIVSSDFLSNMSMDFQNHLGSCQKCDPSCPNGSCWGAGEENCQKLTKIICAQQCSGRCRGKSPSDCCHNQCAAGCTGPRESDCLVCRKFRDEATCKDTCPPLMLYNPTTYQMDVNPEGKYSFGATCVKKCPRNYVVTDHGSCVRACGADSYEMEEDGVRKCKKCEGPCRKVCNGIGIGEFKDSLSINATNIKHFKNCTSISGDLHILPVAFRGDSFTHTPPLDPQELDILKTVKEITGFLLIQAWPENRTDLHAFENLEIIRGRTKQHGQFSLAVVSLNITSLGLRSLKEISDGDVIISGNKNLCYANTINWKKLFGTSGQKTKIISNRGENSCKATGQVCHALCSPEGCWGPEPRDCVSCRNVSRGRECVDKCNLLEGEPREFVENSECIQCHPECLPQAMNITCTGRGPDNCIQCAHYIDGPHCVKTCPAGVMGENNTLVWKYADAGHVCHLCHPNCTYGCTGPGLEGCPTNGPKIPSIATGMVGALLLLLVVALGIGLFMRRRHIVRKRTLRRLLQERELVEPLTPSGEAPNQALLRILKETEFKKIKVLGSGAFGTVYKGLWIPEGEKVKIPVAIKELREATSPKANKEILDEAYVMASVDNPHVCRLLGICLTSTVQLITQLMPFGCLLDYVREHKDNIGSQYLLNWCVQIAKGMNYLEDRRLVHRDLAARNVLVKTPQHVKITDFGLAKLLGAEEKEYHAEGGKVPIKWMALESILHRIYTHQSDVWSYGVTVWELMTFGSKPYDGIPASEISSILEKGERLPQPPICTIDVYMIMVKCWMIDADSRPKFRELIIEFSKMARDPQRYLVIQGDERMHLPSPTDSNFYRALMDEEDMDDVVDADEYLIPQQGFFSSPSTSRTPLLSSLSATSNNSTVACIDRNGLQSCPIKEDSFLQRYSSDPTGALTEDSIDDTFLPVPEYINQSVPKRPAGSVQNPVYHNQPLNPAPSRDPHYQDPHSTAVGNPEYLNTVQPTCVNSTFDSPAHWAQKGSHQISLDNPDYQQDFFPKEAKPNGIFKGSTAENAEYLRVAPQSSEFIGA
# Chain of Torsin-1A-interacting protein 1 (Homo sapiens) (Q5JTV8 whole entry, looked up): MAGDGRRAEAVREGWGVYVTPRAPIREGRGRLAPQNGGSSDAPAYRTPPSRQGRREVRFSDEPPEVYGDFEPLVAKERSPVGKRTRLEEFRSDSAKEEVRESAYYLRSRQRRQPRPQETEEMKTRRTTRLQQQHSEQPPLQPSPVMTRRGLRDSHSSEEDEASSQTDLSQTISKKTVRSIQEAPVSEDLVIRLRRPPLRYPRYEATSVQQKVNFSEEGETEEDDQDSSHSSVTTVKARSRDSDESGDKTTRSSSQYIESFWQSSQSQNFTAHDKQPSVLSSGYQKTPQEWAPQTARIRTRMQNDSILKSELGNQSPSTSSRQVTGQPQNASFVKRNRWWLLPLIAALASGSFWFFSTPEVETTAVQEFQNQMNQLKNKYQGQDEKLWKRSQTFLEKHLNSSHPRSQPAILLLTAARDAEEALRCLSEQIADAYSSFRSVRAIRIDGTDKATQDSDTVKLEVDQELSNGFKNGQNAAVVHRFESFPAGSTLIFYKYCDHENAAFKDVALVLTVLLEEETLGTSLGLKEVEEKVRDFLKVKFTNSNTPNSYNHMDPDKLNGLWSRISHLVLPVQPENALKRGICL
# Chain of Fibroblast growth factor 10 (Homo sapiens) (O15520 whole entry, looked up): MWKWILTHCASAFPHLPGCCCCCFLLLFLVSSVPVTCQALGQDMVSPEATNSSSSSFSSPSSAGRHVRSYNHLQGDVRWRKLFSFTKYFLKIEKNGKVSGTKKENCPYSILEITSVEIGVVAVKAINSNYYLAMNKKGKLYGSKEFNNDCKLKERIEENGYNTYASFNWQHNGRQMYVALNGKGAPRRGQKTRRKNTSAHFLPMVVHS
# Chain of Follistatin-related protein 3 (Homo sapiens) (O95633 whole entry, looked up): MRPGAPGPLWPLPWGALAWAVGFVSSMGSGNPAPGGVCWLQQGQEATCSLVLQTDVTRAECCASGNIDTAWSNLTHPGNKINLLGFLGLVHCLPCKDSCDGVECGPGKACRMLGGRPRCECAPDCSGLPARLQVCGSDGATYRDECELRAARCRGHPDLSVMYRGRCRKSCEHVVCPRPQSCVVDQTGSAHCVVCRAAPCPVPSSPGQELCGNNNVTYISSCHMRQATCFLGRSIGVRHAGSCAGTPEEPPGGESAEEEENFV
# Chain of Dickkopf-related protein 1 (Homo sapiens) (O94907 whole entry, looked up): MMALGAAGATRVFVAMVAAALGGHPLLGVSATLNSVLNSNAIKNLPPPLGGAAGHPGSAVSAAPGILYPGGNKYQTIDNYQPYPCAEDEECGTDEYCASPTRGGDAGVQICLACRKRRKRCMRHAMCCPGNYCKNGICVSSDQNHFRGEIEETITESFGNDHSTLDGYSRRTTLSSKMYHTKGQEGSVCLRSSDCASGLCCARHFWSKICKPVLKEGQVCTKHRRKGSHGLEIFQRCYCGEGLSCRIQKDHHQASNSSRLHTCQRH
# Chain of Left-right determination factor 2 (Homo sapiens) (O00292 whole entry, looked up): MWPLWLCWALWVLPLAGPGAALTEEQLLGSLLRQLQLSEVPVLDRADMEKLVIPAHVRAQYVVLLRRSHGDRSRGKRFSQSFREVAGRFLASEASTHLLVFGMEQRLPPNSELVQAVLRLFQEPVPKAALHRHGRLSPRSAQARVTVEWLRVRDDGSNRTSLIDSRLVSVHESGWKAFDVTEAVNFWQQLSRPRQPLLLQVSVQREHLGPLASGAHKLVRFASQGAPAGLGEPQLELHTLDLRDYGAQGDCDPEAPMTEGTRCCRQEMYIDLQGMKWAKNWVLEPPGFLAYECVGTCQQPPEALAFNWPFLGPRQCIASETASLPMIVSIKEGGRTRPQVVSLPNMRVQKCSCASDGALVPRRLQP
Compound,composite z-score [1],composite z-score [2],composite z-score [3],z-score [4],composite z-score [5],composite z-score [6],composite z-score [7],composite z-score [8],composite z-score [9],composite z-score [10],composite z-score [11],z-score [12],composite z-score [13],composite z-score [14],composite z-score [15],composite z-score [16],composite z-score [17],composite z-score [18],composite z-score [19],composite z-score [20]
Cc1ccc(N2C(=O)c3ccccc3[C@@H](C(=O)NC3CC3)[C@@H]2c2ccc(CO)cc2)nc1,1.24,-0.201,0.908,0.942 (inactive),-1.5,-0.968,-1.58,-1.38,-2.23,-0.314,-1.51,-0.312,-3.3,-1.35,-1.25,-0.268,-0.0866,-0.126,-0.13,-1.36
O=C(NCCN1CCOCC1)[C@@H]1c2ccccc2C(=O)N(C2CCCCC2)[C@H]1c1ccc(CO)cc1,1.06,0.484,0.92,0.261 (inactive),-0.534,-0.362,-1.03,-0.942,-0.809,0.891,1.44,-1.49,-0.0308,0.0999,-0.336,-0.101,-0.138,0.76,0.0614,-0.0569
CCCCC(CC)C(O)C1C=CC2C(=O)N(Cc3ccccc3)C(=O)C2N1n1cnnc1 (stereo not given),-0.503,0.197,0.552,-0.44 (inactive),-0.0566,-0.0058,-0.286,0.0568,-0.691,0.82,0.281,0.137,-0.729,-0.0327,-0.658,-0.124,-0.153,-0.127,-0.0742,0.308
COC(=O)C(CC#Cc1ccc2c(c1)[C@]1(C(=O)N2)[C@H](C(=O)Nc2nc3ccccc3s2)[C@H]2C(=O)O[C@H](c3ccccc3)[C@H](c3ccccc3)N2[C@@H]1c1ccccc1OCCO)C(=O)OC,1.61,0.473,0.561,1.44 (inactive),0.904,1.24,0.282,0.701,0.193,0.303,1.17,-2.55,0.286,1.42,0.504,-0.0346,0.257,0.733,1.01,2.31
COc1cc(COC(C)=O)ccc1OC(C)=O,0.0968,1.85,0.285,-0.309 (inactive),0.301,0.578,1.04,0.505,1.17,0.47,0.793,-0.785,0.44,0.434,-0.156,0.731,-0.093,-0.0878,0.299,-0.0551
CC(=O)NCCCC[C@@H]1NC(=O)[C@H]2C[C@@H](C(=O)NCCCCCCNC(=O)CS)[C@@H](c3ccc(O)cc3)N2C1=O,0.629,-0.0749,0.986,-0.401 (inactive),0.0258,0.0703,-0.728,-0.961,-0.788,-1.11,1.06,-0.532,-0.747,0.362,-0.295,-0.124,0.131,0.0933,0.284,1.33
C=CCN1C(=O)[C@@]2(Cc3ccccc31)N=C(c1ccc(OCCCO)cc1)O[C@H]2c1ccccc1,1.16,1.01,0.935,-1.52 (inactive),0.583,1.32,0.435,0.983,0.776,1.13,0.896,-2.11,0.308,0.355,-0.231,0.0458,0.308,0.89,0.895,0.306
C=CCOC(=O)[C@H]1[C@@H]2C(=O)O[C@@H](c3ccccc3)[C@@H](c3ccccc3)N2[C@@H](c2ccc(OCCOC(=O)[C@H]3C[C@H]4C(=O)N[C@@H](CCCC[N+](C)(C)C)C(=O)N4[C@H]3c3ccc(O)cc3)cc2)[C@]12C(=O)Nc1ccc(I)cc12,1.48,0.177,-0.228,1.2 (inactive),0.332,0.86,0.0741,0.803,1.41,0.225,0.756,-0.537,0.853,-0.421,-0.0782,0.0549,1.11,1.86,0.218,0.659
COCCCNC(=O)[C@]1(CCC(=O)OC(C)(C)C)N=C(c2ccc(OCCCO)cc2)O[C@@H]1c1ccccc1CN=[N+]=[N-],1.42,0.639,0.608,0.378 (inactive),1.41,1.3,-0.504,0.35,-0.299,0.733,1.31,-1.74,0.254,1.38,0.282,0.45,0.147,2.04,1.29,0.312
C=CCC(OC(C)=O)[C@@H]1[C@@H](N(Cc2cc3ccccc3o2)C(=O)c2cccc3ccccc23)c2cc(OCCCO)ccc2N1C(=O)c1ccc(-c2ccccc2)cc1 (stereo not given in full),-0.424,0.365,0.531,-1.82 (inactive),0.0822,-0.34,-0.0077,0.176,-0.0541,0.971,-0.0367,0.0372,-0.126,0.132,0.908,0.0368,-0.0553,-0.219,0.235,0.359
C=C(COC)C(=O)CC[C@@H](OC(C)=O)c1ccc(CO)o1,1.38,0.0244,-0.45,0.264 (inactive),1.24,0.139,-0.42,1.52,1.48,1.38,-0.363,-0.0928,0.747,-0.401,-0.515,-0.0572,-0.123,0.0139,0.55,-0.0178
